Values without a mark were called inactive. For some of these results: Results with a measured potency or affinity are listed apart. Calls of active or inactive are those of the source. Unless noted, how the calls were made is not given here.
Key:
[1] = antimalarial activity against Dd2 strain (AID 2302;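 active means growth inhibition above 50% at the single 2 µM test dose, taken to imply half-maximal potency below 2 µM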;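 further: 0% = DMSO untreated growth and 100% = chloroquine plus artemisinin killed control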); settings: P. falciparum Dd2 in RBCs, LDH growth readout, 72 h; at 2 µM; active compounds read high
[2] = human hepatoma cell viability loss – ATP luminescence, cytotoxicity control for P. falciparum antimalarial project, primary screen (AID 2303;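 active means inhibition above 50%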;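 further: 0% = DMSO wells and 100% = digitonin-killed cells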); settings: HepG2 viability, 24-48 h, at 10 µM, active compounds read high
[3] = target: L-lactate dehydrogenase (Plasmodium falciparum (isolate CDC / Honduras)) (UniProt Q27743); experiment: PfLDH activity inhibition – cell lysate, 3D7 strain, counter-screen for P. falciparum growth inhibition project (AID 2304);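 further: 0% = vehicle and 100% = reference inhibitor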; settings: P. falciparum 3D7 crude extract, LDH APAD/NBT absorbance; at 2 µM; active compounds read high
[4] = inhibition of 3D7 malaria parasite growth – strain 3D7 (AID 2306);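 further: 0% = DMSO wells and 100% = chloroquine plus artemisinin control wells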; settings: P. falciparum 3D7 erythrocytic growth, LDH absorbance, 72 h; at 2 µM; active compounds read high
[5] = target: Calcium-dependent protein kinase 1 (Plasmodium falciparum (isolate 3D7)) (UniProt P62344); experiment: PfCDPK1 kinase inhibitors, biochemical, TCAMS library (AID 1159585; cut-off not given, nearly all actives have IC50 up to about 0.98 µM;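 further: inhibitors leave more ATP so luminescence rises with inhibition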); settings: recombinant PfCDPK1, Kinase-Glo ATP depletion luminescence
[6] = target: Plasmodium falciparum protein kinase 6 (PK6, PF3D7_1337100) (UniProt Q8IDW1); experiment: PfPK6 kinase inhibitors, biochemical, TCAMS library (AID 1159586); settings: recombinant PfPK6, Kinase-Glo ATP depletion luminescence
[7] = target: Protein kinase 7 (PK7), Plasmodium falciparum 3D7 (PF3D7_0213400) (UniProt Q7YTF7); experiment: inhibition of Plasmodium PK7 catalytic activity – biochemical, TCAMS antimalarial set, Kinase-Glo luminescence (AID 1159587); settings: recombinant PfPK7, Kinase-Glo ATP depletion luminescence
[8] = target: Calcium-dependent protein kinase 4 (Plasmodium falciparum (isolate 3D7)) (UniProt Q8IBS5); experiment: PfCDPK4 kinase inhibitors, biochemical, TCAMS library (AID 1159588; cut-off not given, nearly all actives have IC50 up to about 0.91 µM); settings: recombinant PfCDPK4, Kinase-Glo ATP depletion luminescence
Calcium-dependent protein kinase 4 (Plasmodium falciparum (isolate 3D7)), sequence (Q8IBS5 whole entry, looked up): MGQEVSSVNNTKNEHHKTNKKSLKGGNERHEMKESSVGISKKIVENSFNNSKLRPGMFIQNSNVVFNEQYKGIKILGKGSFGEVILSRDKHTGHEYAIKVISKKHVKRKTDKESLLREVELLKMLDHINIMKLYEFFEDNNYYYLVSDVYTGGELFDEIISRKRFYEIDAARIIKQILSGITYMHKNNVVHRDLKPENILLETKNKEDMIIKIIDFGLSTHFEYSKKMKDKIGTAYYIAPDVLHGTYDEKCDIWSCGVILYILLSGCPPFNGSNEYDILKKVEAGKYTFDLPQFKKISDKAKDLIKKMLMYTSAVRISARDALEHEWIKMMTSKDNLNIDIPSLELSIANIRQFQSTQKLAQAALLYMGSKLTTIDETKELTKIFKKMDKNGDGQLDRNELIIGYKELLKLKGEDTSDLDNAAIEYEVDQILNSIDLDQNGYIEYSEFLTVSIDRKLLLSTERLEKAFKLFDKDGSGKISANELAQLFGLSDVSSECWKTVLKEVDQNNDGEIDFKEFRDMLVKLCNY

L-lactate dehydrogenase (Plasmodium falciparum (isolate CDC / Honduras)), sequence (Q27743 whole entry, looked up): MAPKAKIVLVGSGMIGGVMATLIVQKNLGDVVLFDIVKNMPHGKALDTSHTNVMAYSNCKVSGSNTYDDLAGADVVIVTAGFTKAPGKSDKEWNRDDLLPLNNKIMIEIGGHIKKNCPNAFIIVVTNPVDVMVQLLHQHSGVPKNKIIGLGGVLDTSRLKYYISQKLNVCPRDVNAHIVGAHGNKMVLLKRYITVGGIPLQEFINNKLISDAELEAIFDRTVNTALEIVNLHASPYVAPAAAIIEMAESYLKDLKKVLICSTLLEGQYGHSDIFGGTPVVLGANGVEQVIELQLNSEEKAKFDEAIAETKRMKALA
Protein kinase 7 (PK7), Plasmodium falciparum 3D7 (PF3D7_0213400), sequence (Q7YTF7 1-343): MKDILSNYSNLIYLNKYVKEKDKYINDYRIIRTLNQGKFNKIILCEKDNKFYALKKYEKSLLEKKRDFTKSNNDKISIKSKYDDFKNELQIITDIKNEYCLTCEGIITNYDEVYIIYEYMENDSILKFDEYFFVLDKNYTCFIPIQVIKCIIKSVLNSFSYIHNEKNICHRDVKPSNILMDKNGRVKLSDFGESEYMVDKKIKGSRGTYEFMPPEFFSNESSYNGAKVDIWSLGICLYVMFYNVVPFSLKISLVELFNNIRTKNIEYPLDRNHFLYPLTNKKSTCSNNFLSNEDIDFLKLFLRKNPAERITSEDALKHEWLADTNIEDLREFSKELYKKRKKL
Plasmodium falciparum protein kinase 6 (PK6, PF3D7_1337100), sequence (Q8IDW1 1-305): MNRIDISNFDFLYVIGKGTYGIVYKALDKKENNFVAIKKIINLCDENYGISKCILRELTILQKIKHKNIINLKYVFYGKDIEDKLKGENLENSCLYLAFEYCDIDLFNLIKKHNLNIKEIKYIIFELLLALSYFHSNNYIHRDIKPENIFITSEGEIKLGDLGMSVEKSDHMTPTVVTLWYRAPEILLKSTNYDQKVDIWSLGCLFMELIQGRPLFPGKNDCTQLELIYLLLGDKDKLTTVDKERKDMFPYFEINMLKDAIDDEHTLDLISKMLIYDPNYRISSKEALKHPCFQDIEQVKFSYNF
Calcium-dependent protein kinase 1 (Plasmodium falciparum (isolate 3D7)), sequence (P62344 whole entry, looked up): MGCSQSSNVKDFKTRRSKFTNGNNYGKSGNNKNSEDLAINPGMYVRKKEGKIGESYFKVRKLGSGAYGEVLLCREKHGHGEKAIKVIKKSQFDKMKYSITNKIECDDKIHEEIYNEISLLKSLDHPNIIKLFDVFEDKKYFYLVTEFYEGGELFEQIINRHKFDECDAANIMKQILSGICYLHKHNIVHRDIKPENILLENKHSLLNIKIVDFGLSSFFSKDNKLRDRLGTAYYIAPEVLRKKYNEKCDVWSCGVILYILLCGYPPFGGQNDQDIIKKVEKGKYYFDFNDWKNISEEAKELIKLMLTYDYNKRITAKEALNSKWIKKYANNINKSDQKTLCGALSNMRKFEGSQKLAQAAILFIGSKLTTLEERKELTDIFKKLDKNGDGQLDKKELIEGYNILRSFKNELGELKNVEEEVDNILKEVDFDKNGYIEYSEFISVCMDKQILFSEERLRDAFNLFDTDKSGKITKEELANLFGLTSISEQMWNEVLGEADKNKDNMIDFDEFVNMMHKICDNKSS

SMILES | growth inhibition [1] | inhibition [2] | inhibition [3] [%] | growth inhibition [4] | outcome [5] | outcome [6] | outcome [7] | outcome [8]
CCC(c1ccccc1)c1nn2c(-c3cccs3)nnc2s1 (stereo not given) | 95% (active) | 10% | -4 | 97% (active) | inactive | inactive | inactive | inactive
Cc1nc2ccc3ccc(CNc4ccc(C(=O)N[C@@H](CCC(=O)O)C(=O)O)c(F)c4)cc3c2c(=O)[nH]1 | 96% (active) | 41% | -1 | 96% (active) | inactive | inactive | inactive | inactive
O=C(c1cc(-c2ccccc2)n[nH]1)N1CCN(S(=O)(=O)c2ccc(Cl)s2)CC1 | 81% (active) | 9% | 1 | 88% (active) | inactive | inactive | inactive | inactive
CCCCN1CC[C@@H](CCC(O)c2cc(OCCC)nc3ccc(OC)cc23)[C@@H](CC)C1 (stereo not given in full) | 99% (active) | 23% | -4 | 100% (active) | inactive | inactive | inactive | inactive
CCOc1ccc2ccccc2c1C(=O)Nc1cc(C)nn1-c1nc(C)cc(=O)[nH]1 | 86% (active) | 28% | -1 | 93% (active) | inactive | inactive | inactive | inactive
C=C(C)Cn1cc(C2CCN(CCN3CCC(CNC(=O)c4ccc(-c5ccc(C#N)cc5)cc4)CC3)CC2)c2ccccc21 | 94% (active) | 64% (active) | -3 | 99% (active) | inactive | inactive | inactive | inactive
CCCCN(CCCC)Cc1cc(Nc2ccnc3cc(Cl)ccc23)ccc1O | 87% (active) | 67% (active) | -1 | 102% (active) | inactive | inactive | inactive | inactive
O=C(Nc1ccc(Cn2ncc(N3CCCNCC3)c(Cl)c2=O)cc1)Nc1cc(C(F)(F)F)cc(C(F)(F)F)c1 | 29% | 25% | 3 | 100% (active) | inactive | inactive | inactive | inactive
Cc1c(C(=O)Nc2cc(Sc3ccc(F)cc3)cc([N+](=O)[O-])c2)sc2ncn(Cc3cccc(F)c3)c(=O)c12 | 53% (active) | -1% | 5 | 100% (active) | inactive | inactive | inactive | inactive
COc1ccc(CC2(c3ccc(F)cc3)N=C(N)N(CCCc3ccccc3)C2=O)cc1 (stereo not given) | 97% (active) | 38% | 0 | 99% (active) | inactive | inactive | inactive | inactive
c1ccc2[nH]c(-c3ccc(-c4ccc(CN5CCN(CCN6CCOCC6)CC5)cc4)s3)nc2c1 | 100% (active) | 39% | -2 | 100% (active) | inactive | inactive | inactive | inactive
CN(C)c1c(CNCCCCCCNCc2ccc3ccccc3c2N(C)C)ccc2ccccc12 | 51% (active) | 100% (active) | -2 | 100% (active) | inactive | inactive | inactive | inactive
Cc1cccc2[nH]c(-c3ccc(-c4cccc(NC(=O)c5cncn5C)c4)cc3)nc12 | 1% | 2% | 2 | 100% (active) | inactive | inactive | inactive | inactive
CC(C)C[C@H](NC(=O)c1cc2ccccc2s1)C(=O)N[C@H]1CCN(Cc2ccc(OC[C@@H]3CCCN3C)c3ccccc23)C1 | 93% (active) | 69% (active) | -2 | 101% (active) | inactive | inactive | inactive | inactive
O=C(NC1CCCc2ccccc21)[C@@H]1CCCN1C(=O)c1ccc(O)c(-c2ccc(Cl)c(Cl)c2)c1 (stereo not given in full) | 99% (active) | -6% | -2 | 99% (active) | inactive | inactive | inactive | inactive
Clc1cc(Nc2ncnc3cc(C#C[C@H]4CCCN4)sc23)cc2[nH]c(Cc3ccccc3)nc12 | 57% (active) | 29% | 1 | 91% (active) | inactive | inactive | inactive | inactive
Fc1ccc2[nH]cc(CCNCc3ccc(-c4cccc(-c5nc6ccccc6[nH]5)c4)cc3)c2c1 | 99% (active) | 69% (active) | -3 | 100% (active) | inactive | inactive | inactive | inactive
Cc1[nH]c(C)c(-c2ccc(OCc3ccc(F)cc3)nc2)c(=O)c1Br | 97% (active) | 41% | -4 | 97% (active) | inactive | inactive | inactive | inactive
Cc1c(Cl)cccc1S(=O)(=O)N1CCCCC(c2ccc(C(F)(F)F)cc2)=N1 | 91% (active) | 15% | 5 | 86% (active) | inactive | inactive | inactive | inactive
COc1ccc(N(C)Cc2cnc3nc(N)nc(N)c3n2)cc1 | -1% | 15% | 1 | 98% (active) | inactive | inactive | inactive | inactive
